Columns and labels:
Assay in all cases: PBM binding z-score (relative to random genomic background probes); higher = stronger binding; sequences stand for … in GC…GCGATTGACAGCGTAGAATGAAGG
[1] = tested on: RARb homodimer (NR concentration 270 nM)
Outline: (§1)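 Custom Agilent 4×180K protein-binding microarrays carried double-stranded probes. Their 34-nt variable regions held direct-repeat seeds, single-nucleotide variants, half-site ablations and random human genomic background sequences. Arrays were incubated 1 h with ligand-free nuclear receptor dimers in PBS pH 7.4, 2% milk, 0.02% Triton X-100, 1 mM DTT, 0.2 mg/mL BSA and 0.4 mg/ml salmon testes DNA. Antibodies against each partner (one per run) detected binding, and scanned fluorescence was regression-normalized. Binding z-scores use random background probes as reference.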

[2] = tested on: RARg:RXRa (NR concentration 270 nM, RXRa partner concentration 90 nM)
Outline: as §1

[3] = tested on: RARg homodimer (NR concentration 270 nM)
Outline: as §1

[4] = tested on: RXRa DBDmut IVT, anti-RXR (DBD mutation: RXRa K156A/R161A, NR concentration 90 nM)
Outline: as §1

[5] = tested on: RXRa homodimer (NR concentration 180 nM)
Outline: as §1

[6] = tested on: THRa:RXRa (NR concentration 90 nM, RXRa partner concentration 90 nM)
Outline: as §1

[7] = tested on: THRa homodimer (NR concentration 90 nM)
Outline: as §1

[8] = tested on: VDR homodimer (NR concentration 270 nM)
Outline: as §1

Sequence | PBM binding z-score [1] | PBM binding z-score [2] | PBM binding z-score [3] | PBM binding z-score [4] | PBM binding z-score [5] | PBM binding z-score [6] | PBM binding z-score [7] | PBM binding z-score [8]
CCTCGGAGGACAGAAGGACAGAGCTGTCCGCTTT | 0.278 | -0.0569 | 0.674 | -0.277 | -0.555 | 0.672 | -0.622 | -0.357
TTACCAAGGTGAAGTTCGTTGATCCCTCTGTAGA | 1.18 | 0.78 | 0.824 | 1.02 | 0.97 | 1.8 | 0.676 | 1.66
ATAACGAGGGCAATGAGTTGATAGCACGGGTGGC | 0.877 | 1.46 | 1.73 | 1.84 | 1.07 | 0.969 | -0.389 | 3.01
AGAATGAGGTTATACGTAGATCAGGTAAGAAAGT | 1.16 | 1.68 | 1.19 | 1.81 | 2.31 | 2.39 | 1.01 | 0.844
AGTCAAAGTTCACTACGTAACGTAAGATTCAGCT | 3.36 | 4.55 | 5.09 | 4 | 3.76 | 1.4 | -0.394 | 3.71
GCGACTGGGGCATAGCAGGTTACCATAAGGTTGG | 1.04 | 0.402 | 0.629 | -0.432 | 0.456 | 2.44 | -0.122 | -0.335
GGAACGAGTGCAAGTTGATAGCAGAGTTTGATGG | -0.0389 | -0.00885 | 0.227 | 3.42 | 0.155 | -0.241 | -0.787 | 2.87
CATACAGGGTCAGCTGGGCCAGAGTAGGGACGGC | 3.31 | 4.6 | 4.97 | 1.48 | 4.64 | 3.12 | 0.678 | 1.18
GCTCTGAGGACAAGGTCAGAGCTTTGTCCGTAGA | 2.95 | 3.16 | 3.63 | 1.43 | 2.38 | 3.95 | 3.55 | 1.11
CCTGACGGGTCACTGACAGGTTATAGCATTTGGA | 2.98 | 5.4 | 4.25 | 1.04 | 4.25 | 2.44 | 0.0984 | 0.76
TAGCCTAGGTCATTCAGGGGCCATTATAGAAAGC | 3.54 | 6.28 | 4.48 | 2.04 | 3.12 | 3.69 | 1.13 | 1.96
ACAGACAGGTGATGAAGGTAACACAGGCTATCAT | 0.929 | 0.674 | 0.747 | -0.108 | 0.817 | 0.695 | 0.246 | 0.22
CCTAGTTGGTCAAGGTCAAACACGCTATAGGTAC | 4.29 | 4.69 | 4.37 | 2.71 | 4.76 | 4.07 | 3.39 | 4.52
CCTGCTAGGTCATGGTCACCTAATCTACAGTATG | 3.43 | 4.1 | 4.93 | 1.77 | 3.5 | 3.13 | 1.78 | 0.622
ATATGTAGGTTATCGGGTGATTCAGTTTGCGCAT | 1.27 | 0.897 | 0.751 | 0.935 | 1.26 | 1.27 | 1.49 | 0.83
CCTAGTTGGTCAGGAGTTCACACACCGGATATGA | 3.04 | 3.12 | 2.47 | 2.09 | 2.32 | 1.5 | 1.07 | 4.81
CCTTACGGGTCACGAGATTATAGCACGACGAGCG | 2.95 | 5.47 | 5.3 | 1.95 | 5.8 | 2.82 | 0.216 | 0.718
AGAATGAGGTTAAGGTCAGGGAAACAGAATACAT | 4.1 | 4.97 | 4.67 | 1.43 | 4.93 | 4.39 | 4.62 | 2.36
ATCTCTAGGTAAAGTTCCGTGAAAGATCGATAGA | -0.0472 | 0.28 | 0.381 | 0.35 | 0.0302 | 0.529 | 0.224 | 0.431

Sequence | PBM binding z-score [1] | PBM binding z-score [2] | PBM binding z-score [3] | PBM binding z-score [4] | PBM binding z-score [5] | PBM binding z-score [6] | PBM binding z-score [7] | PBM binding z-score [8]
AGAACGAGGGCAATGAGATGATAGCACGGGTGGC | 0.913 | 0.982 | 1.72 | 1.59 | 0.713 | 0.651 | 0.199 | 0.718
TAGCCTAGGTGATTCAGGGGCCAGTATAGAAAGC | 0.919 | 0.914 | 0.0636 | -0.561 | -0.089 | 0.651 | -0.0483 | -0.15
ACTAGCAGGCCACGTTTGGGTCACTCAAACAAAG | 1.91 | 2.05 | 1.58 | -0.109 | 0.813 | 2.64 | 1.28 | -0.0731
CCTATTAGTTGACCATACGGGCAACCGAAGCTCG | 1.12 | 0.753 | 0.421 | 0.337 | 0.116 | 0.0977 | 0.187 | 0.509
CCTAGTTGGTAAAGGTCACACACGCTATAGGTAC | 5.1 | 6.22 | 6.12 | 2.1 | 6.73 | 4.12 | 2.03 | 3.54
AGAATGTGGTTACCAAAGATCAGGGAAACGCTTG | -0.487 | 0.0233 | 0.17 | -0.485 | 0.156 | -0.05 | -0.409 | -0.534
ATCGAAAGGTCGTGAGGTGAGTATACAGAAAGGC | 3.07 | 4.69 | 3.9 | 1.42 | 4.97 | 3.45 | 1.47 | 1.09
TTACCAAGGTGAAGGTAGTTGATCCCTCTGTAGA | 0.8 | 0.328 | 0.323 | -0.443 | 0.761 | 1.84 | 0.575 | -0.396
ATCGAAAGGTCGATGAGGTGAGTATACACCGTTT | 2.52 | 3.5 | 3.32 | 0.841 | 3.56 | 3.75 | 0.943 | 1.17
ATCTATAGGTAACCAAGTTCAGTGAATGCCGAAC | 1.42 | 0.853 | 0.891 | 1.04 | 0.806 | 1.05 | 0.378 | 2.84
CGAACTAGTTCATTGACAGGACAGTGAATAGTAA | 0.576 | 1.79 | 1.11 | 3 | 0.234 | 0.837 | -0.237 | 2.01
CAAGCTAGGTCACAGAGGTCAAAGTCCGTGCGTA | 5.82 | 7.64 | 8.36 | 3.42 | 8.42 | 4.64 | 2.65 | 7.28
CGTCCATGGTCAAAGGTCAGTGAAGAGATGACGG | 4.5 | 5.6 | 5.53 | 0.569 | 5.87 | 2.73 | -0.0105 | 0.771
AACGAAAGGTCGTGAGGTGAGTATACAGAAAGGC | 3.14 | 4.62 | 3.99 | 1.68 | 5.2 | 3.55 | 1.33 | 0.812
CCTACTGGGCCATCAGGTCTTTGATATCAACGTT | 0.24 | -0.0925 | -0.00289 | -0.126 | -0.274 | 0.487 | 0.437 | -0.123
AGTCAAAGTTCAGTACGAGGTAACGTAAAGCACG | 3.01 | 4.32 | 4.54 | 3.09 | 2.66 | 3.64 | 1.21 | 2.62
CAAACTCGGTCACGAAAGGTCAAAGTCGAATGAC | 5.24 | 7.03 | 7.47 | 1.9 | 7.26 | 4.47 | 1.09 | 3.28
CCTACTGGGCCACGAAAGGTCATTGTTTCAGTGA | 4.64 | 4.55 | 4.31 | 0.971 | 5.09 | 3.94 | 0.739 | 2.75
GCTTGTAGATCAAGGTAAAGAAAGACTAAGCTAA | -0.851 | -0.145 | -0.335 | -0.256 | -0.197 | 0.48 | -0.807 | -0.505

Sequence | PBM binding z-score [1] | PBM binding z-score [2] | PBM binding z-score [3] | PBM binding z-score [4] | PBM binding z-score [5] | PBM binding z-score [6] | PBM binding z-score [7] | PBM binding z-score [8]
CCGACTGGGGCAAAGGTGACCATACTCAGTACGA | 1.44 | 1.9 | 1.13 | -0.244 | 2.04 | 0.896 | -0.0809 | -0.471
CATAGCAGGCCAGGGTCACTCAAGCATTTCGCTT | 3.09 | 3.13 | 2.89 | 0.718 | 3.61 | 3.07 | 1.43 | 1.81
CGTCCAAGGTCATTGCTAGGTCAGTGAAAGCATT | 4.96 | 7.64 | 6.66 | 4.51 | 5.45 | 4.38 | 3.31 | 4.55
GCTAGCAGGCCATTTGCGTCACTCAATGACGGGC | -0.848 | -0.404 | -0.336 | -0.115 | -0.347 | -0.649 | -0.795 | -0.529
GCTTGTAGATCAAGGTTAAGAACGACTAAGCTAA | 0.388 | 0.414 | 0.334 | 0.11 | 0.789 | 1.25 | -0.079 | 0.0114
ATAGAAAGGTCGACGAGGTGAGTATACACCGTTT | 2.88 | 3.98 | 3.86 | 1.03 | 4.18 | 3.62 | 0.52 | 1.1
CTTACAGGGTCAGCTAGGCCAGAGTAGGGACGGC | 3.2 | 4.47 | 4.97 | 1.83 | 4.42 | 2.97 | 0.729 | 0.875
ATCTCTAGGTATGACTCAGTTCAGTGAAGAACGC | 0.676 | 0.285 | 0.329 | 0.685 | 0.0899 | 0.451 | 0.83 | 1.5
CGAACTAGGTCAAGAGGTCAAAGTCCGCTTCCCG | 5.66 | 8.2 | 7.63 | 2.69 | 8.43 | 4.34 | 2.51 | 3.88
ACTTACGGGTCAACGAGGTTATATCACGCGTATA | 3.73 | 5.37 | 4.95 | 2.74 | 6.14 | 4.04 | 1.45 | 3.3
CGTCCTAGGTCAAGGTCAGTGAAAGAGACTCGAA | 4.34 | 5.41 | 6.43 | 2.02 | 4.55 | 3.82 | 2.95 | 1.93
ACAGACAGGTGAGTGAAGGTTACTCAGCTGGACG | 0.978 | 0.724 | 0.906 | -0.643 | 0.869 | 1.68 | -0.671 | -0.214
CCAACTGGGGCAAAGGTTACCATACTCAGTACGA | 2.56 | 3.77 | 2.06 | 0.365 | 4.41 | 1.84 | 0.0572 | 0.0335
ACTAGTTGGTCAGCTGAGGTTACACACAATTCGG | 2.03 | 1.46 | 1.69 | 0.642 | 1.31 | 3.86 | 1.97 | 1.01
TCTCGGAGGACACGATAGGTCAGAGCTCGACATC | 3.02 | 2.49 | 3.18 | 0.695 | 1.43 | 2.47 | 0.393 | 0.242
ATCGAAAGGTCGAAGGTGAGTAGACCCACCCGAA | 2.17 | 4.35 | 4.04 | 1 | 5.53 | 1.87 | -0.399 | -0.0656
TCTGCGAGGTCAGTTGGTCAGCTAACGAGCTGCC | 3.86 | 5 | 5.42 | 2.8 | 3.76 | 3.22 | 1.39 | 2.02
CTACCAAGGTGAACAAGGTGGTTGATTACTATTC | 0.848 | 0.716 | 0.76 | 0.305 | 0.617 | 1.7 | 0.798 | -0.122
TGAATGAGGTAATAAGATCAGGGAACGTTGCAAA | -0.532 | 0.204 | 0.306 | -1.15 | 0.365 | 0.991 | -0.205 | -0.404
